In PubChem BioAssay AID463190 (Sanford-Burnham Center for Chemical Genomics, 2010):
In all, about 330,000 compounds went through this assay and about 7,300 (2.2%) were called active.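 How the source made its calls: active means inhibition of at least 40%; inactive means the rest.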 The list comes from a sample in which actives are over-represented; it also holds similar structures and randomly drawn compounds.

Experiment: growth inhibitors of tim10-1 mutant yeast, primary screen, luminescence, uHTS (AID 463190);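 further: mutant grown at 25 °C; 0% = DMSO wells with yeast and 100% = wells holding no yeast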
Settings: S. cerevisiae tim10-1 ts strain growth, BacTiter-Glo, 24 h; at 20 µM; active compounds read high

inhibition, inactive:
COc1ccc(CNC(=O)COC(=O)/C=C/c2ccc(S(=O)(=O)N3CCOCC3)cc2)cc1 20%
COc1cc(C(=O)NCC(=O)NCCSc2ccc(Br)cc2)cc(OC)c1OC 9.46%
C=CCNc1nc(N)c(C(=C(C#N)C#N)c2ccccc2)s1 32%
N/C(=N\OC(=O)c1ccc([N+](=O)[O-])cc1)c1ccccn1 37.6%
Cc1cc(OCC(=O)N2CCN(c3ncccn3)CC2)ccc1Cl 16%
Cc1nc2ccc(C(=O)N/N=C/c3ccc(O)cc3)cc2[nH]1 0.009%
Cc1ccc(C(=O)NCC(=O)OCC(=O)Nc2cccc(S(=O)(=O)N3CCCC3)c2)cc1C -7%
O=C(CCNS(=O)(=O)c1ccccc1C(F)(F)F)NCc1ccc2c(c1)OCO2 23.1%
COc1cnc(-c2ccccn2)nc1Oc1ccc(C(C)(C)C)cc1 35%
COc1ccc(CCNC(=O)C(=O)Nc2ccc3nc4n(c(=O)c3c2)CCCCC4)cc1OC 9.06%
CN(C)CCCN(Cc1cc2cc3c(cc2[nH]c1=O)OCCO3)C(=O)NC1CCCCC1 7.7%
O=C(COC(=O)c1ccncc1)c1ccccc1 22.8%
Cc1cc(Br)ccc1SCC(=O)OCC(=O)NCc1ccc2c(c1)OCO2 28%
CCCc1[nH]nc2c1C(c1ccc(OC(=O)c3ccco3)cc1)C(C#N)=C(N)O2 (stereo unspecified) 8.03%
O=C(CN1CCN(c2ccc(F)cc2)CC1)Nc1ccccc1 11.6%
Cn1c(-c2ccco2)nc2cc3ccccc3cc21 33.2%
Cn1c(SCC(=O)Nc2cccc(NC(=O)c3cccs3)c2)nnc1-c1ccncc1 -9.32%
CCCC(C)C(=O)NCc1ccncc1 (stereo unspecified) 27.9%
COc1ccc2nc(NC(=O)NC3CCCCC3)sc2c1 21.2%
CCCCCCCNC(=O)C1(CC2CC(c3cccc(Br)c3)=NO2)CCN(C(=O)c2cc(OCC)c(OCC)c(OCC)c2)CC1 (stereo unspecified) -4.27%
Cc1ccc(S(=O)(=O)NCC(=O)N2CCOCCOCCOCCOCC2)cc1 3.97%
COc1ccc(/C=C2/C(=O)N(c3ccccc3)N=C2C)c(OC)c1 28.4%
CC1=C(C(=O)OCc2ccccc2)C(c2ccco2)n2ncnc2N1 (stereo unspecified) 20.9%
Cc1ccccc1CN1CCC(C(=O)Nc2ccc(Oc3cccnc3)cc2)CC1 8.05%
CCCc1cc(=O)[nH]c(SCC(=O)Nc2sc3c(c2C#N)CCCC3)n1 6.17%
Cc1cc(C)n(C(=O)c2ccc(S(=O)(=O)N3CCCC3)cc2)n1 17.6%
Cc1ccc(C)c(-n2ccnc2SCC(N)=O)c1 1.23%
O=C(NC(=S)NC1CCCCC1)c1ccc(Cl)cc1 34.7%
COc1ccccc1CNS(=O)(=O)c1ccc2c(c1)NC(=O)CS2 -7.01%
O=C(Nc1cccc2cccnc12)c1cccc(Cl)c1 20.4%
Cc1ccc([N+](=O)[O-])c(OCCCNCC(C)O)c1 (stereo unspecified) 2.12%
Cc1nn(CC(=O)NCCc2ccccc2)c(=O)c2cc3occc3n12 -16.4%
CCc1ccc(CN(C)C(C)C(=O)Nc2ccc(S(=O)(=O)N3CCCC3)cc2)cc1 (stereo unspecified) 24.9%
COc1ccc(CN2CC(C(=O)NCCc3ccc(Cl)cc3)CC2=O)cc1 (stereo unspecified) -2.13%
C/C(=N\NC(=O)c1cc2c(s1)CCC(C)C2)c1cccnc1 (stereo unspecified) 39.6%
O=C(Nc1c(Cl)cccc1Cl)C1CCC1 18.6%
O=C(NC1CCCC1)c1cc(-c2ccccc2)on1 -21.5%
COC(=O)c1cc(NC(=O)CC2C(=O)NCCN2C(=O)c2ccc(F)cc2)cc(C(=O)OC)c1 (stereo unspecified) -15.9%
Cc1cc(C(=O)Nc2c(C)nn(Cc3ccccc3)c2C)on1 1.72%
Cc1ncc([N+](=O)[O-])n1CCOC(=O)c1ccc(Br)cc1 4.67%
O=C(NC(Cc1ccc(O)cc1)C(=O)O)/C(=C/c1ccccc1)NC(=O)c1ccccc1 (stereo unspecified) -12.7%
Cn1c2ccccc2n2c(=O)c(=O)n(CC(=O)c3ccc(F)cc3)nc12 -14.7%
CCOC(=O)c1csc(CCNC(=O)c2oc3c(Cl)cc(C)cc3c2C)n1 19.2%
Cc1cc(NC(=O)CSc2nc(C(C)C)nc3sc4c(c23)CCC(C)C4)no1 (stereo unspecified) 4.7%
CC(C)C(=O)Nc1ccc2c3c(cccc13)CC2 -15.9%
CCCOc1cccc(C(=O)NCCCNC(=O)c2cccnc2)c1 -5.09%
CC(CNS(=O)(=O)c1ccc(Br)cc1)CN(C)C (stereo unspecified) 6.17%
COc1cc(C(c2c(NC(=O)c3ccco3)sc(C)c2C)N2CCOCC2)cc(OC)c1OC (stereo unspecified) 20.7%
O=C(c1ccco1)N1CCN(C(=O)c2cc(-c3ccccc3F)no2)CC1 26%
Cc1cccc(NC(=O)c2ccc3ccccc3n2)n1 27.1%
CC(=O)N/C(=C\c1ccccc1)C(=O)OC(C)C(=O)N(C)c1ccccc1 (stereo unspecified) 4.65%
CCn1cc(C(=O)Nc2cc(C)ccc2C)c(=O)c2ccc(C)nc21 6.54%
Brc1ccc(-c2nnc(-c3ccccc3)o2)o1 -6.79%
CCc1cc(C(=O)Nc2nnc(C3CC3)s2)sc1C 14.7%
CN(C)Cc1c(O)ccc2c(=O)c(-c3ccccc3Cl)coc12 1.49%
Cc1nonc1OCCn1nnnc1N 4.98%
O=C(COC(=O)Cc1ccc([N+](=O)[O-])cc1)NC1CCCCCC1 13.1%
CC(=O)N1N=C(c2ccccc2)OC1c1cccnc1 (stereo unspecified) 7.21%
Fc1ccccc1/C=N/n1c(-c2cccnc2)n[nH]c1=S -14.4%
CCCCN1C(=S)NC[C@@H]1C(C)CC (stereo partly specified) 20.5%
CC(=O)Nc1nc(C)c(Cc2ccccc2)c(=O)[nH]1 13.2%
Cc1cccc(NC(=S)NCCN(C2CCCCC2)C2CCCC2)c1 28.1%
Cc1nc(N2CCCCC2)sc1C=O -8.24%
c1ccc(Cc2ccc(OCCn3ccnc3)cc2)cc1 -1.87%
COc1cc(SC)ccc1C(=O)N(Cc1ccccc1)c1ccccc1 26.9%
O=C(CCCN1C(=O)/C(=C/c2cccs2)SC1=S)Nc1ccc(O)cc1 31.7%
CC(=O)c1ccc(NC(=S)NC(=O)CC(C)C)cc1 14.6%
Cc1onc(-c2ccccc2)c1C(=O)NNC(=S)NC(=O)c1ccc(F)cc1 29.6%
O=C(CSC(=S)N1CCCCC1)c1c(F)cccc1F 9.67%
CSCC[C@H](NC(=O)NC1CCCC1)C(=O)O 3.78%
O=C(Nc1ccc(F)cc1)C1CCN(C(=O)c2ccc([N+](=O)[O-])cc2)CC1 2.2%
Cc1cc(C)n(Cc2cnc(N3CCOCC3)s2)n1 10.6%
CCCC(O)(CCC)C(=O)NN(C(=O)CCl)c1cccc(C)c1 31.5%
CN(C)CCCN(C(=O)c1ccc(S(=O)(=O)N2CCCCCC2)cc1)c1nc2cc3c(cc2s1)OCCO3 27.4%
Cn1ccs/c1=N\S(=O)(=O)c1ccc(C(C)(C)C)cc1 26.8%
O=C(c1cc(COc2cccc(C(F)(F)F)c2)on1)N1CCSCC1 26.2%

inhibition, active:
COc1ccc(C(=O)/C=C/c2ccc(-c3ccccc3)cc2)cc1CSCC(=O)O 41.5%
Clc1ccc(Nc2nc(-c3cccs3)cs2)nc1 45.1%
O=C(NC(Nc1nc2ccc([N+](=O)[O-])cc2s1)(C(F)(F)F)C(F)(F)F)c1ccccc1 85.4%
CCOC(=O)Cc1csc(SCC(=O)NC(C)C23CC4CC(CC(C4)C2)C3)n1 (stereo unspecified) 43.5%
CC(C)Cn1c(N)c(C(=O)NCc2cccs2)c2nc3ccccc3nc21 43.7%
COc1ccc(OC)c2sc(NC(=O)C3COc4ccccc4O3)nc12 (stereo unspecified) 47.3%
CN1CCN(c2ccccc2NC(=O)COc2ccc(C3CCCCC3)cc2)CC1 42.9%
COc1ccc(/C=N/Nc2ncnc3sc4c(c23)CCCC4)cc1O 40.7%
CN(C)C(=O)c1ccc2c(c1)C1C3CCC(C3)C1C(c1ccccc1)N2 (stereo unspecified) 46%
c1ccc(-c2nc(NCc3ccco3)c3ccccc3n2)cc1 51.3%
O=C1/C(=C\c2ccccc2Cl)SC(=S)N1CCC(=O)N1CCCc2ccccc21 41.3%
Cc1cccc(C2c3[nH]c4ccccc4c3CCN2C(=O)c2cc(-c3cccn3C)n[nH]2)n1 (stereo unspecified) 44%
COc1ccccc1N1CCN(C(=O)c2cc(=O)c3cc(C)cc(C)c3o2)CC1 45.3%
Cc1[nH]n(-c2ccc([N+](=O)[O-])cc2)c(=O)c1C=NCCN1CCN(C(=O)c2ccccc2F)CC1 42.3%
CCOC(=O)c1c(CN2CCOCC2)n(-c2ccccc2)c2ccc(O)cc12 45%
CSc1ccc(S(=O)(=O)NCc2ccc(Cl)cc2)cc1 44.8%
N/C(=N\OC(=O)CC1CCCCC1)c1ccccc1 49.3%
CCOC(=O)c1ccc(NC(=O)c2nc[nH]c2C(=O)NCc2ccccc2)cc1 41.1%
COc1ccc(N2CCN(C(=O)CCSCc3ccccc3F)CC2)cc1 40.2%
O=C1c2ccccc2S(=O)(=O)N1CC(O)Cn1c2ccccc2c2ccccc21 (stereo unspecified) 60.7%
